In PubChem BioAssay (NCI) one finds growth data, which are given here for 40 compounds.

About 83,000 compounds went through this panel and 20% of them were active in at least one assay; those are over-represented in the sample as a whole.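 Interpretation: 100, growth as untreated; towards 0, rising growth inhibition; 0, no net growth; 0 to -100, cell death. Compounds scoring below 10 were considered active.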 The source made the active and inactive calls.

The test system of this experiment is MDA-MB-468 breast. The experiment in a line: NCI-60 one-dose screen, 48 h (100 = growth as untreated, 0 = no growth, -100 = all killed). Conditions: 10 µM unless noted.
For the compound `C=CCn1c(SCC(=O)Nc2ccc(/C(C)=N\O)cc2)nnc1-c1cc(-c2ccccc2)nc2ccccc12`, the growth was 73% (inactive).
For `Cc1ccnc(Nc2ccc([N+](=O)[O-])c(NCCN3CCOCC3)n2)c1` the value was 26.3% (inactive); for `C#CCOc1ccc(-c2csc(NC(=O)C=C)n2)cc1NS(=O)(=O)c1cccc2c(N(C)C)cccc12`, 11.3% (inactive).
The value for `Oc1[nH]c2ccccc2c1/C=c1/cc2c(c(-c3ccc(F)cc3)n1)=Nc1ccccc1-2` was -60.8% (active); that for `O=[N+]([O-])c1ccc(Sc2ncccn2)c([N+](=O)[O-])c1` was 5.95% (active).
For `CN1CCN(CCOc2cc(OC3CCOCC3)c3c(Nc4c(Cl)ccc5c4OCO5)ncnc3c2)CC1`, the growth was 25.8% (inactive).
The value for `O=S(=O)(Nc1ccc(C2CC2)cc1)c1ccc(-c2cnc(C3CC3)o2)cc1` was 18.4% (inactive).
The value for `C(=N\Nc1ccc2ccccc2n1)/c1ccccn1` was -27% (active); that for `N#C/C(=C\c1ccc(Br)cc1)n1nnc2cccc(F)c21` was -0.554% (active); that for `COc1ccccc1NC(=O)COc1ccc(/C=C2/Oc3cc4occc4c(OC)c3C2=O)cc1OC` was 102% (inactive).
The value for `O=C(O)c1cccc2c1C(=O)N(c1ccc3c(c1)Cc1ccccc1-3)C2=O` was 107% (inactive).
As for `C[C@@H]1C[C@H](N)C[C@H](c2ccncc2NC(=O)c2ccc(F)c(-c3c(F)cccc3F)n2)C1`, the growth is 22.3% (inactive).
For `Cc1ccc(-c2c3c(N)c4c(nc3nc3c2c(C)nn3-c2ccccc2)CCCC4)cc1` the value was 107% (inactive); for `COc1ccc(CCN2C(=O)CCSC2=S)cc1OC`, 19.8% (inactive); for `O=C(CN1C(=O)/C(=C/c2ccccc2)SC1=S)N1CCOCC1`, 82.4% (inactive).
The value for `Cc1cc(Cc2cc(C)c(O)c(C)c2)cc(C)c1O` was -0.94% (active); that for `O=C1NC(=O)/C(=C/C=C/c2ccccc2)S1` was 63.3% (inactive).
Consider `O=C(CC(C(=O)c1ccccc1)N1CCOCC1)c1ccccc1` (stereo not given), for which the growth was 101% (inactive).
For `O=C(O)CCCN1C(=O)/C(=C/c2cn(-c3ccccc3)nc2-c2ccc([N+](=O)[O-])cc2)SC1=S` the value was 73.5% (inactive); for `COC(=O)c1nc(=S)[nH]c(C(=O)OC)c1C(=O)c1ccc2ccccc2c1`, 90% (inactive); for `Clc1ccc(C2CC(c3cccc(Nc4ccncc4)c3)=NN2c2cc(Cl)cc(Cl)c2)cc1` (stereo not given), 84.9% (inactive).
The value for `COc1cc(-c2n/c(=C\c3c(O)[nH]c4cc(Cl)ccc34)cc3c2=Nc2ccccc2-3)cc(OC)c1OC` was 73.7% (inactive).
The value for `CC(C)(C)c1ccc(C2CC(=O)C3=C(C2)Nc2ccccc2N(C(=O)c2ccccc2Cl)C3c2ccc(F)cc2)cc1` (stereo not given) was -20.1% (active); that for `COC(C(=O)[C@@H](O)[C@@H](C)O)[C@@H]1Cc2cc3cc(O[C@H]4C[C@@H](O[C@H]5C[C@@H](O)[C@H](O)C(C)O5)[C@H](O)C(C)O4)cc(O)c3c(O)c2C(=O)[C@H]1O[C@H]1C[C@@H](O[C@H]2C[C@@H](O[C@H]3C[C@@H](OC)[C@H](O)C(C)O3)[C@@H](O)C(C)O2)[C@H](O)C(C)O1` (stereo not given in full) was 59.3% (inactive); that for `COc1cc(-c2nn(-c3cccc(NC(=O)Nc4cc(C(F)(F)F)cc(C(F)(F)F)c4)c3)cc2-c2ccncc2)ccc1Cl` was -25.4% (active).
Turning to `COc1cc2c(Nc3ccc(-c4ccc(N)cc4)cc3)ncnc2c(OC)c1OC`, the growth is 71.9% (inactive).
Regarding `COc1ccc2c(c1)Oc1nc(N)c(C#N)c(N)c1C2Sc1ccc(SC)cc1` (stereo not given), the growth was -40.8% (active).
Take `CC(=O)O[C@H]1[C@H](CC#CC#CC[C@@H]2C[C@]3(C)[C@H]4CC=C5[C@H]6[C@@H](C)[C@H](C)CC[C@]6(C(=O)NCCN(CCN)CCN)CC[C@@]5(C)[C@]4(C)CC[C@H]3C(C)(C)[C@H]2OC(C)=O)C[C@]2(C)[C@H]3CC=C4[C@H]5[C@@H](C)[C@H](C)CC[C@]5(C(=O)NCCN(CCN)CCN)CC[C@@]4(C)[C@]3(C)CC[C@H]2C1(C)C`: the growth is 1.36% (active).
For `COCCn1cc(-c2nc(-c3cc4cccnc4[nH]3)cs2)c2cc(OC)ccc21` the value was -24% (active); for `CN1C(=O)C2(Nc3cc(Cl)ccc3S2)c2cc(Cl)ccc21` (stereo not given), 106% (inactive).
For `O=C1NC(=O)C(c2ccccc2)(c2ccccc2)N1Cc1cn(-c2c3ccccc3nc3ccccc23)nn1` the value was 38.2% (inactive).
The value for `CCOC(=O)c1c(-c2ccc(C)cc2)c(C#N)c(=O)n(-c2cccc(C(F)(F)F)c2)c1N` was 99.9% (inactive); that for `CC(=O)Nc1nc(C)c(C(=O)N/N=C/c2cccn2C)s1` was 111% (inactive); that for `CCC([N+](=O)[O-])S(=O)(=O)c1ccc(C)cc1` (stereo not given) was 91.3% (inactive).
For `Cn1cc(-c2nn3cc(-c4ccncc4)nc3s2)c2cc(Br)ccc21`, the growth was 74.9% (inactive).
The value for `O=C1Nc2ccc(C(=O)O)cc2/C1=N/c1nnc(Sc2ccccc2)s1` was 105% (inactive); that for `COc1ccc(S(=O)(=O)NCCNc2nccc(-c3c(-c4cccc(N)c4)nc4sccn34)n2)cc1` was 88.5% (inactive).
For `COc1cc(/C=C/C(=O)c2ccc(O)c(CN3CCN(c4cc5c(cc4F)c(=O)c(C(=O)O)cn5C4CC4)CC3)c2)cc(OC)c1OC` the value was 6.61% (active); for `CCCCOc1nc2c(C)cccc2cc1C1CNC(=O)c2ccccc2N1` (stereo not given), 51.6% (inactive); for `Fc1cc(C(F)(F)F)ccc1-c1cncnc1NC1CCCCCC1`, 82.4% (inactive).
